Test results reported in PubChem BioAssay (NCATS).
“And” between values parts separate entries of the source, which are not always exact repeats. Equal values may be shown once. Inconclusive results are not listed. The source made the active and inactive calls. Calls come from the whole dose curve; as a rule, active = well fitted activation curve with a large enough effect in the signal ratio; inconclusive = small, poorly fitted or top-dose-only effect, or a change in a side signal; inactive = flat fitted curve, though single readings scatter; the % refers to the signal ratio.

Assay: qHTS assay for small molecule activators of the nuclear factor-kappa B (NF-kB) signaling pathway (AID 651749); note: series mostly up to about 77 µM; % of control where 0% means no effect
Conditions: NF-kB-bla ME-180 cells, beta-lactamase FRET ratio, 16 h; hits give high values
In short: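 In this qHTS format, compounds acting as activators increase NF-kB-driven beta-lactamase in ME-180 cells, measured as disrupted FRET after 16 hr exposure at 37C and 5% CO2.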

SMILES | activation
O=C(O)C(Br)Br | -1.25% (inactive)
Cc1ccc(OP(=O)(Oc2ccc(C)cc2)Oc2ccc(C)cc2)cc1 | -1% (inactive) and 2.01% (inactive)
CN(C)c1ccc(N(C)C)cc1 | 0.946% (inactive)
O=[N+]([O-])c1c(Cl)c(Cl)c(Cl)c(Cl)c1Cl | -2.45% (inactive) and -1.33% (inactive)
CN1CSC(=S)N(C)C1 | -0.197% (inactive) and -1.34% (inactive)
C=CC(=O)OCCO | 0.11% (inactive)
O=[N+]([O-])c1ccc(O)c([N+](=O)[O-])c1 | 3.32% (inactive)
CC(C)[N+](=O)[O-] | -0.258% (inactive)
CCCC[N+](=O)[O-] | -0.304% (inactive)
Cc1cc(-c2cc(C)c(N)c(C)c2)cc(C)c1N | 0.737% (inactive)
CCN(N=O)C(N)=O | -1.14% (inactive)
N#CC(Cl)(Cl)Cl | -0.633% (inactive)
CCCCC(CC)COC(=O)c1ccc(C(=O)OCC(CC)CCCC)c(C(=O)OCC(CC)CCCC)c1 (stereo unspecified) | 1.1% (inactive)
O=C(O)C(Br)CBr (stereo unspecified) | 1.48% (inactive)
Nc1c(Br)cc([N+](=O)[O-])cc1[N+](=O)[O-] | -0.945% (inactive)
N#CC(Br)Br | -1.36% (inactive)
O=C(O)C(Cl)Br (stereo unspecified) | 0.434% (inactive)
O=C(O)c1cccc(Cl)c1 | -1.59% (inactive)
Cc1cc(N=Nc2ccccc2C)ccc1N | -0.0756% (inactive) and -0.721% (inactive)
OCCCCO | -0.721% (inactive)
O=[N+]([O-])c1cc(Cl)c(Cl)c(Cl)c1 | -1.89% (inactive)
